{
  "source": "PubChem BioAssay (EPA / NIEHS)",
  "note": "Active and inactive are the calls of the source. The calls were made as follows: active = hit-call score of the fitted dose curve at least 0.9, where 1 is the maximum; inactive = score below 0.9.",
  "data": [
    {"read-out": "CYP2C8 (gene 1558)", "test": "LTEA_HepaRG_CYP2C8: Life Technologies and Expression Analysis (LTEA) Assay for CYP2C8 using HepaRG (AID 2283483)", "conditions": "mRNA level, 48 h; actives raise or lower the signal", "description": "LTEA_HepaRG is a cell based, multiplexed-readout assay that uses HepaRG, a human liver cell line, with measurements taken at 48 hours after chemical dosing on a 96-well plate.LTEA_HepaRG_CYP2C8 is one of 102 assay component(s) measured in the LTEA HepaRG cell culture assay. It is a marker of NR mediated metabolism.Data from the assay component LTEA_HepaRG_CYP2C8 was analyzed into 1 endpoint. This assay endpoint, LTEA_HepaRG_CYP2C8, was analyzed with bidirectional fitting relative to DMSO as the negative control and baseline of activity. Using a type of inducible reporter, measures of mRNA induction for gain or loss-of-signal activity can be used to understand regulation of transcription factor activity. To generalize the intended target to other relatable targets, this assay endpoint is annotated to the cyp intended target family, where the subfamily is xenobiotic metabolism.\nA total of 1060 chemcials from the ToxCast library were tested in eight-point concentration-response experiments. Cell culture and cytotoxicity assays were conducted at Thermo Fisher Scientific's Custom Services facility (Madison, WI). A single lot of human HepaRG cells (Thermo Fisher Scientific, Frederick, MD) was used for the cell culture experiments. 96-well format collagen type I coated plates of human HepaRG cells were prepared using established methods. Briefly, cryopreserved HepaRG cells were thawed, plated at a density of approximately 100,000 cells/well in HepaRG Thaw, Plate, and General Purpose media (HPRG770, Thermo Fisher Scientific), and incubated for 48 hours. 0.5% DMSO was selected as vehicle control to balance the requisite need of DMSO in HepaRG cultures to maintain differentiation (for example, baseline metabolism, proportions of hepatocytes vs. cholangiocytes), while enabling further hepatic receptor pathway activation (for example, PXR and CAR) in response to chemical exposure. 48 hours after plating, the culture medium was replaced with HepaRG Serum-Free Incudtion Media. Cells were exposed to each test chemical in duplicate and maintained in CO2 incubators for another 48 hours. Chemical plates were thawed to room temperature and 200x concentrations of treatment groups were prepared. 8-point conentration-reponse curves were made with the highest exposure at 100 uM, followed by half-log dilutions, all in 0.5% DMSO. Each test plate contained variouse controls, induction positive controls (1mM phenobarbital), cytotoxicity positive controls ([…] aflatoxin B1), vehicle controls (0.5% DMSO), and total lysis controls (0.5% DMSO). Cell morphology images were taken using an Essen IncuCyte FLR automated microscope, with six 96-well plates imaged in about 24 minutes. Images were captured and exported and JPEG files. Spent culture media was transfered to black-well plates for the LDH assay, and remaining media was sorted at -80 C for later use. Cells were treated with RLT buffer and frozen until shipped for gene expression analysis. Total RNA was isolated from the cell suspension in 75 uL of Buffer RLT (Qiagen, Germantown, MD 20874) by Quintiles/Expression Analysis (Durham, NC) using a custom isolation procedure. Total RNA from each plate well was transferred to a preamplification plate. Fluidigm's 96.96 Dynamic ArrayTM (Fluidigm, Amsterdam, the Netherlands) technology was used for gene expression analyses by quantitative reverse transcription polymerase chain reaction (qRT-PCR, performed by Quintiles/Expression Analysis, Durham, NC)89. Standard TaqManTM Assays (Applied Biosystems/ThermoFisher Scientific, Foster City, CA) were used to assess the expression of 93 genes selected based on their selectivity and sensitivity to important hepatic receptors known to be modulated by environmental chemicals; importance in human hepatocyte functionality; and hepatotoxicity. […]", "values": [
      {"smiles": "N#CC(Br)(Br)C(N)=O", "outcome": "inactive"},
      {"smiles": "CCC[CH2][Sn]([Cl])([CH2]CCC)[CH2]CCC", "AC50": "2.42 µM (active)"},
      {"smiles": "CN(C)C(=O)Nc1ccc(Cl)cc1", "outcome": "inactive"},
      {"smiles": "N#CC(Br)Br", "outcome": "inactive"},
      {"smiles": "O=C(Nc1ccccc1)c1ccccc1I", "outcome": "inactive"},
      {"smiles": "O=C(N[C@H](c1ccccc1)[C@@H]1CN2CCC1CC2)c1c(Cl)ccc(C(F)(F)F)c1Cl", "outcome": "inactive"},
      {"smiles": "ClC1=C(Cl)[C@]2(Cl)[C@H]3[C@H]([C@@H]4C=C[C@H]3C4)[C@@]1(Cl)C2(Cl)Cl", "AC50": "1.45 µM (active)"},
      {"smiles": "OCCCl", "outcome": "inactive"},
      {"smiles": "CCOC(=O)[C@]1(c2ccccc2)Oc2ccccc2[C@@H]1N", "outcome": "inactive"},
      {"smiles": "O=Cc1ccco1", "outcome": "inactive"},
      {"smiles": "[O-][Cl+]O", "outcome": "inactive"},
      {"smiles": "Nc1ccc(Oc2ccc(N)cc2)cc1", "outcome": "inactive"},
      {"smiles": "C1=Cc2cccc3cccc1c23", "outcome": "inactive"},
      {"smiles": "Oc1ccc2ccc3cccc4ccc1c2c34", "outcome": "inactive"},
      {"smiles": "CCCCCCCCCCCCCN1CC(C)OC(C)C1", "note": "(stereo not given)", "outcome": "inactive"},
      {"smiles": "CC(C)(C)OOC(C)(C)CCC(C)(C)OOC(C)(C)C", "outcome": "inactive"},
      {"smiles": "Cc1cccc(N)c1N", "AC50": "50 µM (active)"},
      {"smiles": "Brc1ccc(Oc2ccccc2)cc1", "outcome": "inactive"},
      {"smiles": "CCCCC(CC)COC(=O)c1ccc(C(=O)OCC(CC)CCCC)c(C(=O)OCC(CC)CCCC)c1", "note": "(stereo not given)", "outcome": "inactive"},
      {"smiles": "Oc1ccccc1Cl", "outcome": "inactive"},
      {"smiles": "Cc1ccc([N+](=O)[O-])cc1", "outcome": "inactive"},
      {"smiles": "COC(=O)Nc1nc2ccccc2[nH]1", "outcome": "inactive"},
      {"smiles": "CCN(CC)N=O", "outcome": "inactive"},
      {"smiles": "CCOc1cccc(C2(N3CCN(c4ccccc4)CC3)CCC(C)CC2)c1", "note": "(stereo not given)", "outcome": "inactive"},
      {"smiles": "CC(C)(O)c1cnn2c(-c3ccc(F)c(-c4c(F)cccc4C#N)c3)cnc2n1", "outcome": "inactive"},
      {"smiles": "CCC(C)c1ccc(O)cc1", "note": "(stereo not given)", "outcome": "inactive"},
      {"smiles": "CC(C)(OOC(C)(C)c1ccccc1)c1ccccc1", "AC50": "25.4 µM (active)"},
      {"smiles": "CCNS(=O)(=O)C(F)(F)C(F)(F)C(F)(F)C(F)(F)C(F)(F)C(F)(F)C(F)(F)C(F)(F)F", "outcome": "inactive"},
      {"smiles": "c1ccc2c(c1)-c1cccc3cccc-2c13", "outcome": "inactive"},
      {"smiles": "Cn1cc(-c2ccccc2)c(=O)c(-c2cccc(C(F)(F)F)c2)c1", "AC50": "3.59 µM (active)"},
      {"smiles": "O=C(Oc1ccc(Br)cc1)N1CCN2CCC1CC2", "outcome": "inactive"},
      {"smiles": "CN(C)[C@@H]1C(=O)C(C(N)=O)=C(O)[C@@]2(O)C(=O)C3=C(O)c4c(O)cccc4[C@@](C)(O)[C@H]3C[C@@H]12", "outcome": "inactive"},
      {"smiles": "Clc1ccc(Cl)c(Cl)c1", "outcome": "inactive"},
      {"smiles": "Cc1ccc(N)c(N)c1", "outcome": "inactive"},
      {"smiles": "[As]#[In]", "outcome": "inactive"},
      {"smiles": "Cc1cc(N=Nc2ccccc2C)ccc1N", "AC50": "5.98 µM (active)"},
      {"smiles": "Cc1ccc(N)cc1", "outcome": "inactive"},
      {"smiles": "CO[C@@H]1[C@H](OC(=O)NC(=O)CCl)CC[C@]2(CO2)[C@H]1[C@@]1(C)O[C@@H]1CC=C(C)C", "outcome": "inactive"},
      {"smiles": "O=P(OCCCl)(OCCCl)OCCCl", "outcome": "inactive"},
      {"smiles": "O=C(O)C1C2CCC(O2)C1C(=O)O", "note": "(stereo not given)", "AC50": "58.9 µM (active)"}
    ]}
  ]
}
